Screens deposited in PubChem by National Center for Advancing Translational Sciences (NCATS).
IDH1 R132H inh: human IDH1 R132H inhibition; O75874; IDH1-R132H enzyme, NADPH consumption, diaphorase/resazurin fluorescence; Potency, µM (titrated, usually from 76.6 µM), inactives show at the top dose activity change, negative = inhibition, actives largely listed as inhibitors; 390,000 tested, 0.093% active; AID 602179; further: on the % scale 0 is the no-effect control and ±100 the full control effect; nearly all actives have a fitted effect of over 65% in size
Target sequence (O75874 whole entry R132H, stated change not applied): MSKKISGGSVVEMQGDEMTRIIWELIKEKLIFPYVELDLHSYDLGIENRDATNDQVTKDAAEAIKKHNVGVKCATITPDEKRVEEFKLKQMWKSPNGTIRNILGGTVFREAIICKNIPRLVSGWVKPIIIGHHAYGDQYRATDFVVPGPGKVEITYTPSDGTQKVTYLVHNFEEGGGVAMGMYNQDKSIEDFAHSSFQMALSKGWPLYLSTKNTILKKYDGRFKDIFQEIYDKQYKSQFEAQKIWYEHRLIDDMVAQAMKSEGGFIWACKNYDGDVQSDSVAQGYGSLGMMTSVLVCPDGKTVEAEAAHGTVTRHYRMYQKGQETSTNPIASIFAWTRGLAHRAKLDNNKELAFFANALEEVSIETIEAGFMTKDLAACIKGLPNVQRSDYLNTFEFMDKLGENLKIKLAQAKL
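IDH1-R132H (0.5 ug/mL dispensed) in pH 7.5 Tris buffer was preincubated 30 min with compound, then given a substrate mix of 0.016 mM NADPH and 2 mM alpha-KG for 80 min at room temperature; remaining NADPH was read by diaphorase/resazurin fluorescence.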
ELG1 repair inh: ELG1-dependent DNA repair inhibition. Potency, µM (doses to about 46.1 µM), inactives show top-dose activity change, negative = inhibition, actives largely listed as inhibitors. HEK293T ELG1-luciferase reporter, luminescence, 16 h; DNA damage induced by 5-fluorouridine. 330,000 tested, 2.3% active; further: on the % scale 0 is the no-effect control and ±100 the full control effect; nearly all actives have a fitted effect of over 55% in size
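Overnight (16 hr) co-exposure of 2,000 cells/well to 5-fluorouridine and compound at 37 °C preceded detection. Luciferase was quantified via ONE-Glo luminescence; loss of signal denotes inhibition.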
Nrf2 inh: Nrf2 pathway inhibition. A549 ARE-Fluc reporter, luciferase luminescence, 18-24 h. Potency, µM (series often up to 46 µM), inactives show at the highest dose activity change, negative = inhibition, most hits filed as inhibitors. 360,000 tested, 2.1% active; further: on the % scale 0 is the no-effect control and ±100 the full control effect; nearly all actives have a fitted effect of over 60% in size
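A549 ARE_Fluc cells (5000/well, 5% FBS OPTI-MEM) pre-incubated 2 h, then treated with compounds 18-24 h at 37C/5% CO2 in concentration-response. CellTiter-Fluor viability read first; BugLite luciferase luminescence after 15 min at room temperature gives Nrf2 activity.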
Nrf2 activator: activates Nrf2 signaling; AREc32 ARE-luciferase reporter (MCF7-derived line), luminescence, 24 h; Potency, µM (series often up to 46.1 µM), inactives show at the highest dose activation, usual class: activators; 410,000 tested, 0.31% active; further: % of control where 0% means no effect; nearly all actives have a fitted effect of over 65% in size
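ARE-driven firefly luciferase activity in AREc32 cells measured after a 24 hr compound exposure at 37 deg C, using Steady-Glo reagent and a 30 min room-temperature hold.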
A549 viability: A549 cytotoxicity, counter-screen for Nrf2 inhibitors. AID 504648. A549 ARE-Fluc cells, CellTiter-Fluor viability, 18-24 h. 390,000 tested, 0.16% active. Potency, µM (highest dose often 46 µM), for inactives: at the top dose activity change, negative = cytotoxicity, actives largely listed as inhibitors; further: on the % scale 0 is the no-effect control and ±100 the full control effect
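A549 ARE_Fluc cells in 5% FBS OPTI-MEM were exposed to compounds in concentration-response for 18-24 h at 37 deg C. Viability was read by CellTiter-Fluor fluorescence (Ex 405/Em 525) after 30 min, before the luciferase read.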
Active calls of the source: *; ? = inconclusive; nt = not tested or not shown; [ ] = another dose, or the depositor's remark. Shown are actives, neighbours in structure and some others; about 3.8% of the full set was active somewhere. The call rests on the fitted dose curve; in most records, active means well fitted curve in the direction sought with a large enough effect; inconclusive means small, poorly fitted or top-dose-only effect, or another doubt; inactive means no such curve, though single readings can be large; an effect the other way counts as inactive or inconclusive. Potency means the concentration at half of the fitted maximal effect.

SMILES | IDH1 R132H inh | ELG1 repair inh | Nrf2 inh | Nrf2 activator | A549 viability
COc1ccc(-c2nc(CSCC(=O)NCCC(C)C)c(C)o2)cc1OC | -2.8% | nt | -29.2% | 0.9% | -15.3%
O=C(O)CNc1cccc(-c2nn3c(=O)cc(N4CCNCC4)nc3s2)c1 | nt | nt | 4.9% | nt | -1.6%
Cc1cc(Br)ccc1NC(=O)c1sc2ncnc(N3CCN(c4ccccn4)CC3)c2c1C | 6.0% | ? | -24.9% | -0.3% | -12.0%
COc1cc(Cl)ccc1OCc1cc(C(=O)N2CCN(C)C(=O)[C@@H]2C)no1 | -1.2% | nt | nt | 8.0% | nt
CCC(=O)Nc1ccc(N2CCN(C(=O)c3ccco3)CC2)c(Cl)c1 | 5.3% | ? | -10.1% | 2.9% | -14.7%
Cc1cccc(COc2ccc(/C=N/NC(=O)c3nnn(-c4nonc4N)c3COc3ccc(F)cc3)cc2)c1 | 1.1% | ? | ? | -0.2% | -9.0%
CC1=CC(C)C2(COC(c3ccc[n+](C)c3)OC2)C(C)C1 (stereo not drawn) | -3.3% | 6.51µM* | 0.2% | 0.6% | 0.0%
Cc1nnc(SCC(=O)Nc2cccc(S(N)(=O)=O)c2)n1-c1ccccc1 | 2.5% | 8.9% | 1.6% | -0.7% | -0.1%
O=C(Cc1cccc2ccccc12)Nc1ccc(-c2cc3ccccc3oc2=O)cc1 | 5.7% | ? | 5.8µM* | -3.0% | -6.1%
Cc1c(CCC(=O)O)c(=O)n2c([nH]c3ccccc32)c1C#N | 4.2% | 0.3% | nt | -0.2% | -1.9%
COc1cccc(CNn2c(-c3cccc(C)c3)nc3ccccc3c2=O)c1O | 1.3% | 16.4µM* | 0.0% | 0.5% | 0.0%[1.84 µM]
O=C(Nc1cccc(F)c1)c1ccc(S(=O)(=O)NCC2CCCO2)cc1 (stereo not drawn) | 4.2% | ? | 20.6µM* | 5.5% | -4.1%
COc1ccc(NC(=O)c2ccc3c(=O)n4c(nc3c2)CCCCC4)cc1 | -2.6% | ? | -3.1% | 2.1% | -10.0%
CCOC(=O)C1CCCN(c2cc(C)nc3cc(-c4ccc(Cl)cc4)nn23)C1 (stereo not drawn) | -2.6% | 25.9µM* | 1.0% | -0.1% | 0.9%
O=C(CSc1c2c(nc3ccccc13)CCC2)Nc1ccc(F)cc1F | 10.5% | nt | ? | ? | ?
CC(=O)c1ccc(NC(=O)N2CCN(c3cccc(Cl)c3)CC2)cc1 | -1.7% | ? | 9.2µM* | -0.5% | -7.3%
COc1cccc2[nH]c3c(N4CCC(C)CC4)ncnc3c12 | 6.9% | ? | -3.8% | 7.4% | -6.7%
CCCc1cc(-c2[nH]ncc2-c2ccc(C(=O)OCC)o2)c(O)cc1O | 0.8% | ? | ? | 3.1% | ?
C#CCOc1nc2c(c(=O)n(C)c(=O)n2C)n1Cc1ccccc1 | 14.0% | 18.3µM* | ? | -0.5% | -3.0%
O=C(NC1CCN(Cc2ccccc2)CC1)c1cccc(S(=O)(=O)Nc2ccc(SC(F)F)cc2)c1 | -0.2% | ? | 16.4µM* | 0.2% | ?
O=C(/C=C\Nc1ccccc1Br)c1ccc2c(c1)OCO2 | 6.2% | ? | 2.06µM* | -0.2% | -5.1%
COC(=O)c1ccc(CNC(=O)c2cc(COc3cncc(Cl)c3)on2)cc1 | 8.4% | 20.6µM* | 18.3% | -0.8% | 5.3%
Cc1c(Br)c([N+](=O)[O-])nn1CC(=O)Nc1ccc(Cc2ccncc2)cc1 | -8.7% | ? | 18.4µM* | -0.7% | ?
CCOCCn1c(CN(Cc2ccccc2)Cc2ccccc2)nc2c1c(=O)n(C)c(=O)n2C | 7.2% | 18.4µM* | ? | 3.2% | -4.8%
CC(NC(=O)c1cc(F)c(F)cc1Cl)C1CC2CCC1C2 (stereo not drawn) | 6.1% | -1.3% | 6.5% | 2.1% | 1.3%
SMILES | IDH1 R132H inh | ELG1 repair inh | Nrf2 inh | Nrf2 activator | A549 viability
CCCCCC(=O)O[C@]1(C(C)=O)CC[C@H]2[C@@H]3CCC4=CC(=O)CC[C@]4(C)[C@H]3CC[C@@]21C | -18.0% | 12.1% | 20.6µM* | 3.7% | ?
CCOc1ccc(S(=O)(=O)Nc2nc3ccccc3nc2Nc2ccc(OC)cc2)cc1 | -7.6% | nt | 25.9µM* | 0.1% | -17.9%
COc1ccc(Cl)cc1C(=O)NNC(=S)NC(=O)c1cc(-c2ccccc2)nc2ccccc12 | 2.8% | 1.6% | ? | 4.4% | -6.7%
COc1ccc(NC(=O)c2ccc(Cl)c(S(=O)(=O)N3CCc4ccccc4C3)c2)cn1 | 7.0% | ? | ? | -0.7% | -11.3%
CCOc1cccc(C(=O)Nc2nc(-c3ccc(S(=O)(=O)N4CCOCC4)cc3)cs2)c1 | 2.2% | ? | nt | 0.6% | 0.4%
CC(Sc1nc2ccccc2c(=O)n1C)C(=O)N(C)C1CCCCC1 (stereo not drawn) | -4.4% | -7.8% | 18.4µM* | -0.2% | -17.9%
